Records with an inconclusive call do not appear. Active and inactive are the calls of the source. The calls were made as follows, unless noted: active = hit-call score of the fitted dose curve at least 0.9, where 1 is the maximum; inactive = score below 0.9.
Tests used:
[1] = biological target: Retinoic acid receptor RXR-alpha (Homo sapiens) (UniProt P19793); experiment: ATG_RXRa_TRANS: Attagene TRANS-FACTORIAL HepG2 Assay for human Retinoid X Receptor alpha (RXRa) (AID 2283012; active = hit-call score of the fitted dose curve at least 0.9, where 1 is the maximum)
Outline: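 Transient transfection of human HepG2 with multiple GAL4-UAS reporter constructs; 24 h compound exposure; total RNA isolated, reverse-transcribed, PCR-amplified, 6-FAM labelled, HpaI-cut, resolved by capillary electrophoresis. Positive-direction fit versus DMSO.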

[2] = biological target: human Retinoid X Receptor beta (RXRb), RXRB (gene 6257) (UniProt P28702); experiment: ATG_RXRb_TRANS: Attagene TRANS-FACTORIAL HepG2 Assay for human Retinoid X Receptor beta (RXRb) (AID 2283013; active = hit-call score of the fitted dose curve at least 0.9, where 1 is the maximum)
Outline: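 Transfect HepG2 with GAL4-UAS multi-reporter constructs (chimeric NR-Gal4, TRANS format); dose compound 24 h; isolate RNA, RT-PCR, FAM primer extension, HpaI digest; quantify by capillary electrophoresis; positive direction vs DMSO.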

[3] = read-out: E-selectin (Homo sapiens) (UniProt P16581); experiment: BSK_3C_Eselectin: BioMAP Diversity Plus: 3C Assay for Eselectin Biomarker Activity (AID 2283015); details: primary human endothelial cells (HUVEC); actives raise or lower the signal
Outline: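 HUVEC, 3C stimulation; compound exposure 24 h; E-selectin by ELISA; gain- or loss-of-signal fitted bidirectionally vs DMSO baseline.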

[4] = read-out: Interleukin-1 alpha (IL1a), IL1A (gene 3552); experiment: BSK_BE3C_IL1a: BioMAP Diversity Plus: BE3C Assay for Interleukin-1 alpha (IL1a) Biomarker Activity (AID 2283016); details: primary human bronchial epithelial cells; actives raise or lower the signal
Outline: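 BE3C primary human bronchial epithelium; cpd 24 h; IL-1a by ELISA; bidirectional fit vs DMSO; parallel SRB (0.1% SRB, 10% TCA fix, 560 nm) for cytotoxicity.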

[5] = read-out: Monocyte Chemoattractant Protein-1 (MCP1), CCL2 (gene 6347); experiment: BSK_3C_MCP1: BioMAP Diversity Plus: 3C Assay for Monocyte Chemoattractant Protein-1 (MCP1) Biomarker Activity (AID 2283017); details: primary human endothelial cells (HUVEC); actives raise or lower the signal
Outline: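 HUVEC, 3C system; 24 h chemical exposure; MCP-1 by ELISA; bidirectional curve fit vs DMSO baseline.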

[6] = read-out: Monocyte Chemoattractant Protein-1 (MCP1), CCL2 (gene 6347); experiment: BSK_4H_MCP1: BioMAP Diversity Plus: 4H Assay for Monocyte Chemoattractant Protein-1 (MCP1) Biomarker Activity (AID 2283018); details: primary human endothelial cells (HUVEC); actives raise or lower the signal
Outline: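 ELISA read-out of MCP-1 from human vascular endothelial primary cells taken at 24 hours after compound exposure. Activity was fitted in both directions relative to DMSO, which served as negative control.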

[7] = read-out: Human Leukocyte Antigen - DR isotype (HLADR), HLA-DRA (gene 3122); experiment: BSK_3C_HLADR: BioMAP Diversity Plus: 3C Assay for Human Leukocyte Antigen - DR isotype (HLADR) Biomarker Activity (AID 2283019); details: primary human endothelial cells (HUVEC); actives raise or lower the signal
Outline: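 HUVEC, 3C stimulation, 24 h post-dose; HLA-DR by ELISA; bidirectional curve fit vs DMSO baseline; gain or loss of signal scored.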

[8] = read-out: Interleukin-8 (IL8), CXCL8 (gene 3576); experiment: BSK_3C_IL8: BioMAP Diversity Plus: 3C Assay for Interleukin-8 (IL8) Biomarker Activity (AID 2283020); details: primary human endothelial cells (HUVEC); actives raise or lower the signal
Outline: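 ELISA read-out of IL-8 from human umbilical vein endothelium, measured 24 h after chemical dosing. Activity is expressed relative to DMSO negative control, with both increases and decreases fitted.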

[9] = BSK_3C_SRB: Viability Assessment in the BioMAP Diversity Plus: 3C Assay (AID 2283023); details: primary human endothelial cells (HUVEC);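 also: fitted both ways against DMSO so a hit may be signal rise or drop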
Outline: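 HUVEC, 24 h post-dose; 10% TCA fix, 0.1% SRB stain, A560 nm. Bidirectional curve fit vs DMSO negative control.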

[10] = read-out: Matrix Metallopeptidase 1 (MMP1), MMP1 (gene 4312); experiment: BSK_BE3C_MMP1: BioMAP Diversity Plus: BE3C Assay for Matrix Metallopeptidase 1 (MMP1) Biomarker Activity (AID 2283024); details: primary human bronchial epithelial cells; actives raise or lower the signal
Outline: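 Human bronchial epithelial cells (BE3C system) exposed to compound for 24 h; MMP1 then quantified by ELISA. Activity was fitted in both directions relative to DMSO.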

[11] = BSK_3C_Vis: BioMAP Diversity Plus: 3C Assay for Morphology Visualization (AID 2283025); details: primary human endothelial cells (HUVEC);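 also: fitted both ways so gain or loss versus DMSO counts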;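 as to AC50: light microscopy image of cell morphology used as background control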
Outline: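 Chemicals were added to primary human umbilical vein endothelium, cells were incubated 24 h, and morphology was then visualized by light microscopy. Gain or loss of signal was fitted bidirectionally relative to DMSO.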

[12] = read-out: Pselectin, SELP (gene 6403); experiment: BSK_4H_Pselectin: BioMAP Diversity Plus: 4H Assay for Pselectin Biomarker Activity (AID 2283026); details: primary human endothelial cells (HUVEC); actives raise or lower the signal
Outline: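 ELISA read-out of P-selectin on human umbilical vein endothelium after 24 h of dosing. Values derive from bidirectional fitting relative to DMSO. Parallel SRB protein staining flagged overt cytotoxicity.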

[13] = BSK_4H_SRB: Viability Assessment in the BioMAP Diversity Plus: 4H Assay (AID 2283027); details: primary human endothelial cells (HUVEC);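 also: cells exposed to compound for 24 h before staining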;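 as to AC50: curves fitted both ways versus DMSO so AC50 may be loss or gain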
Outline: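 Human umbilical vein endothelial cells were dosed with chemical and, after 24 h, fixed with 10% TCA, stained with 0.1% sulforhodamine B, and read at 560 nm to give total protein as a cytotoxicity measure. Bidirectional fitting relative to DMSO control.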

[14] = BSK_BE3C_SRB: Viability Assessment in the BioMAP Diversity Plus: BE3C Assay (AID 2283028); details: primary human bronchial epithelial cells
Outline: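 Primary human bronchial epithelium; chemical dosing, 24 h; 10% TCA fix, 0.1% SRB stain, A560; bidirectional fit vs DMSO baseline.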

[15] = read-out: Thrombomodulin, THBD (gene 7056); experiment: BSK_3C_Thrombomodulin: BioMAP Diversity Plus: 3C Assay for Thrombomodulin Biomarker Activity (AID 2283029); details: primary human endothelial cells (HUVEC); actives raise or lower the signal
Outline: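 Read-out is ELISA of thrombomodulin on human umbilical vein endothelium 24 h after chemical dosing. Gain or loss of signal is scored relative to DMSO. Overt cytotoxicity is checked in parallel cultures by sulforhodamine B staining.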

[16] = read-out: Urokinase-type plasminogen activator receptor (uPAR), PLAUR (gene 5329); experiment: BSK_4H_uPAR: BioMAP Diversity Plus: 4H Assay for Urokinase-type plasminogen activator receptor (uPAR) Biomarker Activity (AID 2283030); details: primary human endothelial cells (HUVEC); actives raise or lower the signal
Outline: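 HUVEC, 24 h post-dose; uPAR by ELISA; bidirectional fit vs DMSO baseline.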

[17] = biological target: human RAR-related Orphan Receptor gamma (RORg), RORC (gene 6097) (UniProt P51449); experiment: ATG_RORg_TRANS: Attagene TRANS-FACTORIAL HepG2 Assay for human RAR-related Orphan Receptor gamma (RORg) (AID 2283011; active = hit-call score of the fitted dose curve at least 0.9, where 1 is the maximum)
Outline: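 Transient MRTU transfection of HepG2 (TRANS format, exogenous NR-Gal4 chimera). 24 h dosing. Total RNA → oligo(dT) RT → PCR → 6-FAM labelling → HpaI cut → CE. Gain vs DMSO.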

[18] = read-out: Monokine induced gamma interferon (MIG), CXCL9 (gene 4283); experiment: BSK_3C_MIG: BioMAP Diversity Plus: 3C Assay for Monokine induced gamma interferon (MIG) Biomarker Activity (AID 2283021); details: primary human endothelial cells (HUVEC); actives raise or lower the signal;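 as to AC50: MIG protein level measured by immunoassay in the treated endothelial cultures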
Outline: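 Read-out is ELISA detection of MIG on human umbilical vein endothelial cells, taken 24 h after dosing. Gain or loss of signal was scored relative to DMSO controls using bidirectional curve fitting.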

[19] = biological target: human Thyroid Receptor alpha (THRa1), THRA (gene 7067) (UniProt P10827); experiment: ATG_THRa1_TRANS: Attagene TRANS-FACTORIAL HepG2 Assay for human Thyroid Receptor alpha (THRa1) (AID 2283014; active = hit-call score of the fitted dose curve at least 0.9, where 1 is the maximum)
Outline: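 Transient HepG2 transfection, NR-Gal4 chimera driving GAL4-UAS reporters; 24 h compound exposure; total RNA, oligo(dT) RT, PCR, fluorescent primer extension, capillary electrophoresis. Upward direction vs DMSO control.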

[20] = biological target: human Vitamin D Receptor (VDR), VDR (gene 7421) (UniProt P11473); experiment: ATG_VDR_TRANS: Attagene TRANS-FACTORIAL HepG2 Assay for human Vitamin D Receptor (VDR) (AID 2283022; active = hit-call score of the fitted dose curve at least 0.9, where 1 is the maximum)
Outline: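 RT-PCR/capillary electrophoresis read-out of reporter mRNA induction in transiently transfected HepG2; 24 h dosing; chimeric NR-Gal4 (TRANS format); gain-of-signal fit against DMSO baseline.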

Measured: AC50

Sequence of E-selectin (Homo sapiens) (P16581 whole entry, looked up): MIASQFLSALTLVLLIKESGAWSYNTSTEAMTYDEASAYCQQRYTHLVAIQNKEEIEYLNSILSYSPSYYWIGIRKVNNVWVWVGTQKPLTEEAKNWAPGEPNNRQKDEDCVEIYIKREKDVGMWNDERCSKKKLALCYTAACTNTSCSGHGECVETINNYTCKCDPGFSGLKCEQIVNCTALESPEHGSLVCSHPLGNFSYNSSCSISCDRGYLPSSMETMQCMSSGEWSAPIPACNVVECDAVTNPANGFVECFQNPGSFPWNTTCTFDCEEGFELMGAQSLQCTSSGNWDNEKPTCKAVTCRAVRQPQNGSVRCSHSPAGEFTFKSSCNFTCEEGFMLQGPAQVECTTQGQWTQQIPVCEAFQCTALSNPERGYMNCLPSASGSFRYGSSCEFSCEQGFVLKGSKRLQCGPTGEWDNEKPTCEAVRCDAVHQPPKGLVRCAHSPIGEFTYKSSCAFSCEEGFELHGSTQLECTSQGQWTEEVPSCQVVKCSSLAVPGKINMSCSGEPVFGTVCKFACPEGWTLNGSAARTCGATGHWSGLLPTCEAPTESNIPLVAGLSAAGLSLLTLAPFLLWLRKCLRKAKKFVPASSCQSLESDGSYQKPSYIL
Sequence of human Retinoid X Receptor beta (RXRb), RXRB (gene 6257) (P28702 whole entry, looked up, the tested form may be a part): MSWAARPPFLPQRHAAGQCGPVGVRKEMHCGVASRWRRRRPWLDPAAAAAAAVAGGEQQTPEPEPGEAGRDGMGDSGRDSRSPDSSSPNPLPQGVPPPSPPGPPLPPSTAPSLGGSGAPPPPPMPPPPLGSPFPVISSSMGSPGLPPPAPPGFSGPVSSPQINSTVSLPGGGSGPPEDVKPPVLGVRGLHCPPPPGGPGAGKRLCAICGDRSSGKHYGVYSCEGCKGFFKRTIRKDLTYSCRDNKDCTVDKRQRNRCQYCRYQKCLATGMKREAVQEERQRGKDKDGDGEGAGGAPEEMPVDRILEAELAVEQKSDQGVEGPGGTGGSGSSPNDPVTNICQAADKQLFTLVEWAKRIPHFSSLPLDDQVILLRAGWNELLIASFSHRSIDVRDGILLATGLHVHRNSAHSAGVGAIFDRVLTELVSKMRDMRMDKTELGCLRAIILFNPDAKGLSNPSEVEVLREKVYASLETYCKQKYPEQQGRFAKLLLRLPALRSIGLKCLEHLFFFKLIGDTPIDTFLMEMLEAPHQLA
Sequence of Retinoic acid receptor RXR-alpha (Homo sapiens) (P19793 whole entry, looked up, the tested form may be a part): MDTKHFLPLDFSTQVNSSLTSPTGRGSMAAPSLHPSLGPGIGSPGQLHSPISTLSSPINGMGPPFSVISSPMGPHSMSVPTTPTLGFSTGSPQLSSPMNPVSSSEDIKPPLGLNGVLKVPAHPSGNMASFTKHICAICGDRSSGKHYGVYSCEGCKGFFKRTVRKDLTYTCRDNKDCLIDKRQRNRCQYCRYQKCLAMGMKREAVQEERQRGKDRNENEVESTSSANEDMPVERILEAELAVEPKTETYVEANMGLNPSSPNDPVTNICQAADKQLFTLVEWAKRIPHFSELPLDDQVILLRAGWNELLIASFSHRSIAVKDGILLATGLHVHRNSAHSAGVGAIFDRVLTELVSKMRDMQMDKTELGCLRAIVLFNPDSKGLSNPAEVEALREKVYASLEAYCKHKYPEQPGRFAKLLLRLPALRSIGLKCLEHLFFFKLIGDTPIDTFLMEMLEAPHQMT
Sequence of human Vitamin D Receptor (VDR), VDR (gene 7421) (P11473 whole entry, looked up, the tested form may be a part): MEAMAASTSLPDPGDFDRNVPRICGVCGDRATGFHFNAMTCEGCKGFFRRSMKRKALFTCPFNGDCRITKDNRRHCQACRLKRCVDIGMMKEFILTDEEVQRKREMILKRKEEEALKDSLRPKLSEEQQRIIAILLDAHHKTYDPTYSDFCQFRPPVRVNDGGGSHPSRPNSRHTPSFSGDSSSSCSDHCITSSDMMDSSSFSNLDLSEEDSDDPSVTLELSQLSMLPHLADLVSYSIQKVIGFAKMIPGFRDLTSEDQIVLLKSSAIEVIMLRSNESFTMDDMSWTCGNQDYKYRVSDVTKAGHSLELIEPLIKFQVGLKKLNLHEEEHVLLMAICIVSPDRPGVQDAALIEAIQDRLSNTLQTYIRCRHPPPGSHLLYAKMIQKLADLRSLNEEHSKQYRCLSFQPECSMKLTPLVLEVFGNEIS
Sequence of human Thyroid Receptor alpha (THRa1), THRA (gene 7067) (P10827 whole entry, looked up, the tested form may be a part): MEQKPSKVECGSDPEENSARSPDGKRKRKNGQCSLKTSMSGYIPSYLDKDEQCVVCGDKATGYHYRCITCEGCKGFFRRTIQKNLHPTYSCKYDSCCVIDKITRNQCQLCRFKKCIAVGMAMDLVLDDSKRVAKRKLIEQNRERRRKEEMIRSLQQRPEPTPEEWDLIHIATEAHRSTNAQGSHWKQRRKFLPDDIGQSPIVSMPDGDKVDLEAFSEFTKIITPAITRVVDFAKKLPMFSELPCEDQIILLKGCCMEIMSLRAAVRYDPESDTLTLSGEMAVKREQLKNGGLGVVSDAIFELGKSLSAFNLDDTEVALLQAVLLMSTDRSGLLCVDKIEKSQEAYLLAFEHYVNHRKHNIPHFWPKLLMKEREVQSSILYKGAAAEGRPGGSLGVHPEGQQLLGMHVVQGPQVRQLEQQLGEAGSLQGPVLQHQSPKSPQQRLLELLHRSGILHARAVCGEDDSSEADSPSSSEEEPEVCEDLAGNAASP
Sequence of human RAR-related Orphan Receptor gamma (RORg), RORC (gene 6097) (P51449 whole entry, looked up, the tested form may be a part): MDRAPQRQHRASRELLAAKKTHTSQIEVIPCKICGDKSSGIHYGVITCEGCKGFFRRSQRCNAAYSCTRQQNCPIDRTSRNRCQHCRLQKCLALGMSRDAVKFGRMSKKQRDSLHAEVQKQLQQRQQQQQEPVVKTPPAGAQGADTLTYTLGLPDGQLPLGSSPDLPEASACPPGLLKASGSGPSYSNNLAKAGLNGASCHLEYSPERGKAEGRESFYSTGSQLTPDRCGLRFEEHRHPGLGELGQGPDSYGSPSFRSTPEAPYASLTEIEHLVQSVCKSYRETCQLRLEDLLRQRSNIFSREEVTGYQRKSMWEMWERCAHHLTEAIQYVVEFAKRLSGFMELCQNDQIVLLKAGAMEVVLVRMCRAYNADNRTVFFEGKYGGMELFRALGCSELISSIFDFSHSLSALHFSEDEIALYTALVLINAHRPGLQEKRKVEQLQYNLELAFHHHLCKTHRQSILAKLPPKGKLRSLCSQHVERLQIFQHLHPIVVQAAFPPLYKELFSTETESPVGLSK

CCCCOC(=O)c1ccccc1
not listed: [17] | [18] | [19] | [20]
inactive: all other assays above

CCOC(N)=O
not listed: [2] | [5] | [10] | [19] | [20]
inactive: all other assays above

CCCc1ccccc1
not listed: [10] | [17] | [18]
inactive: all other assays above

CCOc1ccc2[nH]cc(C(=O)NCc3ccccc3)c(=O)c2n1
not listed: [17] | [18]
inactive: all other assays above

CC(C)C(=O)Nc1ccc([N+](=O)[O-])c(C(F)(F)F)c1
active: [2] 13.3 µM | [19] 100 µM | [7] 34.1 µM
not listed: [10] | [17] | [18] | [20]
inactive: all other assays above

CCCCCCCCCCCCCCO
inactive: [1] | [19] | [4] | [20] | [14] | [15]
active: [2] 45.4 µM | [3] 36.7 µM | [6] 29.6 µM | [7] 36.7 µM | [8] 30.4 µM | [18] 30.7 µM | [9] 31.3 µM | [11] 37.5 µM | [12] 33.1 µM | [13] 34 µM | [16] 32.6 µM

C[C@@H](Oc1ccc(CNC(=O)c2cccnc2Oc2ccc3c(c2)OCO3)c(F)c1)C(=O)O
not listed: [10] | [17] | [20]
inactive: all other assays above

From PubChem BioAssay (EPA / NIEHS)
